In PubChem BioAssay (EPA / NIEHS):
More than one record can exist for a structure, and the calls need not agree. Activity calls are given as the source filed them. Rule for the calls: active = hit-call score of the fitted dose curve at least 0.9, where 1 is the maximum; inactive = score below 0.9.

Test: CCTE_Shafer_MEA_acute_per_burst_spike_number_mean: CCTE's Neural Acute Assay for Average Number of Spikes Per Burst, Shafer Lab (AID 2284015);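 note: hits are decreases in mean spikes per burst versus baseline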
Method: CCTE_Shafer_MEA_acute assay is conducted using Axion Biosystems 48 well microelectrode array (MEA) plates and Maestro recording system. Each well of the MEA plate contains a grid of 16 microelectrodes embedded in the culture surface. Electrically active cells, such as neurons, can be cultured over the electrodes, and electrical activity in these cells can be recorded extracellularly. The spontaneous firing of neurons is captured from each electrode on a microsecond timescale providing both temporally and spatially precise data. […] The CCTE_Shafer_MEA_acute assay uses primary cultures of rat cortical neurons. As these cultures mature over time, neural networks develop functional activity and form cohesive networks in which electrical activity can be highly coordinated. Baseline 40-minute recordings are made on days post-plating 13 or 15, followed by a secondary 40-minute recording after chemical exposure.CCTE_Shafer_MEA_acute_per_burst_spike_number_mean is a component of the CCTE_Shafer_MEA_acute assay. It measures the average number of spikes (action potential firings) in a single-electrode burst (temporally-clustered group of spikes) during a recording in a microelectrode array (MEA) using Axion Biosystems Maestro 768 channel amplifier with the AxIS adaptive spike detector. The recordings before and after chemical treatment are used to calculate a percent change in the mean number of spikes per burst in each well.Data from the assay component CCTE_Shafer_MEA_acute_per_burst_spike_number_mean was analyzed into 1 assay endpoint. This assay endpoint, CCTE_Shafer_MEA_acute_per_burst_spike_number_mean, was analyzed in the negative analysis fitting direction relative to DMSO as the negative control and baseline of activity. Using a type of functional reporter, gain or loss-of-signal activity can be used to understand electrical activity.
Spontaneous activity in the cortical cultures was recorded using an Axion Biosystems Maestro 768 channel amplifier and Axion Integrated Studios (AxIS) v1.8 (or later) software. The amplifier recorded from all channels simultaneously (gain = 1200 x; sampling rate = 12.5 kHz/channel): raw signals were filtered with a Butterworth band-pass filter (300-5000 Hz), which filters out slower local field potentials leaving only fast potentials, i.e., "spikes", arising from extracellular currents associated with action potentials (Pine 2006; Wheeler and Nam 2011). On-line spike detection of filtered signals was conducted with the AxIS adaptive spike detector, using a threshold of 8x the root mean squared (rms) noise on each channel. Any electrodes with rms noise levels greater than 5 uV were grounded (e.g., no data were recorded). Once grounded, an electrode was grounded for the duration of the experiment. All recordings were conducted at 37 C. Wells were deemed usable if on the day of the exposure >/= 10 electrodes were active (defined as >/= 5 spikes/min). On DIV 13 or 15, a minimum of three wells from one cortical culture preparation were treated with each compound (0.03-40 uM). Prior to recording baseline activity, each mwMEA plate was placed in the Maestro at 37 C and allowed to sit for 20 min while firing rates stabilized. Baseline activity (40 min) was recorded before the addition of each compound. An additional 40 min of spontaneous activity was recorded in the presence of each compound. Changes in network parameters relative to baseline were assessed following compound treatment.

SMILES | outcome | AC50
c1ccc(OCCOc2ccccc2)cc1 | inactive | –
CC(C)(CO)CO | inactive | –
CCn1cc(C(=O)O)c(=O)c2ccc(C)nc21 | inactive | –
CC(=O)c1ccc(C)cc1 | inactive | –
N[C@@H](CCC(=O)O)C(=O)O | inactive | –
CC(C)CCCC(C)(C)O | inactive | –
O=C(c1ccc(OCCN2CCCCC2)cc1)c1c(-c2ccc(O)cc2)sc2cc(O)ccc12 | inactive | –
CCCCOCCOCCO | inactive | –
CCCO[Si](OCCC)(OCCC)OCCC | inactive | –
CC/C(=C(\c1ccccc1)c1ccc(OCCN(C)C)cc1)c1ccccc1 | inactive | 18.3 µM (active)
CCCCN(CCO)CCO | inactive | –
